Screens from PubChem BioAssay.
Shown are actives, neighbours in structure and some others; about 2.8% of the full set was active somewhere.
HIF activator: HIF pathway transcriptional activators, primary screen, cell-based, U2OS HRE-luciferase, luminescence; U2OS HRE-luciferase reporter; normalized: DMSO 0%, desferrioxamine 100%; activation, % at 7.5 µM (by protocol); 0.32% of 300,000 active;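 active = mean activation of at least 10% of the iron chelator positive control signal, with at least half of replicates also reaching 10%; inconclusive = mean and replicate majority disagree about reaching 10%; inactive = mean and most replicates under 10%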
AHR act: AHR activators, primary screen, cell-based, luminescence, luciferase reporter, human; Aryl hydrocarbon receptor (Homo sapiens), P35869; AHR-responsive luciferase reporter cells; activation, % at 5 µM; 2.5% of 320,000 active; AID 2796, 2010; in the data active = activation above about 47%;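 also: 0% = vehicle wells and 100% = reference agonist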
Target sequence (P35869 whole entry, looked up): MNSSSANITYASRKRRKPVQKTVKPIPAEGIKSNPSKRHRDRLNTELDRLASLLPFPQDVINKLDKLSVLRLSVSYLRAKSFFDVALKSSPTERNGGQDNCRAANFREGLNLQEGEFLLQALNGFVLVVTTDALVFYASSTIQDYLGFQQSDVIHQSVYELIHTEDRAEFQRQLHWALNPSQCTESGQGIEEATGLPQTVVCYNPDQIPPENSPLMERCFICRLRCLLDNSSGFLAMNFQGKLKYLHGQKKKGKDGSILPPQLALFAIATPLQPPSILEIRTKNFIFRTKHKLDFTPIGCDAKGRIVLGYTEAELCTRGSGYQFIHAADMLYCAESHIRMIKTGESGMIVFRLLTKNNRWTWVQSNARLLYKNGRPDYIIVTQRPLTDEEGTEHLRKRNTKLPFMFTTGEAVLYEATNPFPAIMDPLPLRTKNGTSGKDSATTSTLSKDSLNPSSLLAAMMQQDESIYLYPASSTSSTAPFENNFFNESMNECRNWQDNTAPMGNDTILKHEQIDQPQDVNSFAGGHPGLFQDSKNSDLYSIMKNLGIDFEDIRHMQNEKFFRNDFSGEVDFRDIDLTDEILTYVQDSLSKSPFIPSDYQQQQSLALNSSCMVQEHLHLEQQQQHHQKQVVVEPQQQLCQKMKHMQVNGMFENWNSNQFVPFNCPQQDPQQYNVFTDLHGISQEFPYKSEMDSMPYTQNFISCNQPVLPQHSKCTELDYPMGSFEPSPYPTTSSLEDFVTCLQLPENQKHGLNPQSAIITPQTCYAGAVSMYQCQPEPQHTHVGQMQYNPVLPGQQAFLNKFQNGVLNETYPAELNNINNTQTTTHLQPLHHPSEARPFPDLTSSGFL
Platelet DG rel: inhibitors of platelet dense granule secretion, primary screen, cell-based, MLPCN, human platelets; human platelet-rich plasma, SFLLRN dense granule ATP release, luminescence; inhibition, %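 (compounds screened at 7.5 µM in platelet-rich plasma)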; 0.22% of 300,000 active;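 active = mean replicate score, as percent of positive control, at or above 50; inconclusive = mean below 50 but at least one replicate at or above 50; inactive = mean and every replicate below 50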
PolyA inhibitor: polyadenylation inhibitors in yeast reporter cells, primary screen, luminescence, S. cerevisiae; activity score, % at 12 µM; S. cerevisiae SKY197-pL101 polyadenylation reporter, beta-gal luminescence; efflux-impaired pdr1/pdr3 knockout yeast; score 100 = 6 SD above DMSO; AID 1875, 2009; 0.02% of 300,000 active;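 active = lowest replicate activity score at least 50, where 100 means six control SD above control mean; inconclusive = lowest score under 50 but half or more replicates reach 50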;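 also: yeast exposed to compound for 9 h at 30 °C; higher score means more reporter readthrough which indicates perturbed polyadenylation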
p-CIP stab down: p/CIP-EGFP fusion destabilizers, primary screen, fluorescence, F442A cells; Q05BA5; 16 h; decrease of EGFP signal, % at 10 µM; 0.01% of 290,000 active; AID 1984, 2009;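 active = EGFP signal decrease of at least 30% at 10 µM or well 3 SD below plate mean, unless failing retest; inactive = the rest, including hits failing retest or dose response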
Numbers without * were called inactive; ? = inconclusive; / = no result shown.

SMILES	HIF activator	AHR act	Platelet DG rel	PolyA inhibitor	p-CIP stab down
CCCCCC1C/C(=N\O)C=C(C)C1C(=O)OC (centres undefined)	-0.3	0.7	3.9	-3.1	-6.4
O=C(Nc1cc(Cl)ccc1Cl)c1noc2c1CCCC2	0.4	75.1*	7.0	-13.2	-0.8
CC(OC(=O)c1ccccc1C(=O)N(C)c1ccccc1)C(=O)Nc1ccc(C(N)=O)cc1 (centres undefined)	0.1	4.6	-2.1	36.7	/
CC(C)[C@H](N)c1nnc2n1N=C(c1ccc(Cl)cc1)CS2	-1.2	5.1	1.4	-12.3	2.6
Cn1cncc1C#Cc1ccc2cc(CCO)oc(=O)c2c1	/	48.5*	/	/	/
C=CCNc1ncnc2c1[nH]c1ccccc12	0.8	28.5	-0.6	11.9	-10.8
COc1ccc(N(C(C)=O)c2nc(C)cc(C)c2C#N)c(OC)c1	-0.4	77.5*	-3.1	0.1	-5.0
COc1ccc([C@H]2CC(=O)C=C(c3ccc(Br)c4ccccc34)C2)cc1	/	9.9	/	/	/
COc1ccc(NC(=O)c2cccc3ccccc23)cc1	4.5	51.6*	-0.5	-22.5	-11.2
COc1ccccc1CNC(=O)COC(=O)/C=C/c1ccc2c(c1)OCO2	/	1.8	/	/	/
Cc1ccccc1-c1nnc(-c2ccccc2)o1	2.2	29.9	4.3	-9.5	0.5
CCCCNC(=O)c1cc(-c2ccc(OC)cc2)on1	4.9	0.8	1.0	-11.0	-5.1
O=C(O)COc1ccccc1/C=N/NC(=O)c1cc2ccccc2cc1O	-0.3	58.1*	4.5	-0.4	3.5
CC(C(=O)N(C)C1CCCCC1)N1CCC(C(N)=O)CC1 (centres undefined)	-0.5	5.2	7.4	-10.8	-8.2
Cn1c(=O)[nH]c(=O)c2c1nc(Br)n2CC(O)c1ccccc1 (centres undefined)	-0.3	15.1	-7.0	3.8	-4.6
COc1ccc(NC(=O)Nc2c(O)ccc3ccccc23)cc1	0.8	67.4*	6.9	3.0	/
NC1=NC(=Nc2cccc(S(N)(=O)=O)c2)c2ccccc21	-0.1	1.9	17.8	10.1	2.0
Cc1cccc(NC(=S)Nc2cccc3ccccc23)c1	0.9	63.1*	0.4	10.1	-5.5
CCOC(=O)C1=C(COC(=O)CCNS(=O)(=O)c2ccc(NC(C)=O)cc2)NC(=O)NC1C (centres undefined)	-0.6	4.4	10.9	2.2	/
COC(=O)c1c(-c2cccnc2)csc1NC(=O)c1cc(C)on1	2.1	68.4*	-1.8	-1.9	-11.4
N/C(=N\OC(=O)c1ccc(Cl)cc1)c1[nH]ncc1Br	-0.2	9.8	52.3*	-28.0	-3.8
Cc1ccc(-c2nc3cnccn3c2Nc2ccc3c(c2)OCO3)cc1	-0.1	55.7*	6.4	-11.5	-14.9
Cc1ccc(NC(=O)c2ccc(S(=O)(=O)N3CCOCC3)cc2)cc1	2.0	-0.6	1.6	13.0	-11.2
CC(C)(C)c1ccc(C2=CC(c3ccccc3F)n3ncnc3N2)cc1 (centres undefined)	0.6	26.5	-3.1	0.4	/
CCCCOc1ncnc2c1[nH]c1ccccc12	2.6	50.0*	15.4	-14.6	-18.9
SMILES	HIF activator	AHR act	Platelet DG rel	PolyA inhibitor	p-CIP stab down
Nc1nc(NCCCN2CCOCC2)nc(Nc2ccc(Cl)cc2)c1[N+](=O)[O-]	-0.8	74.1*	-0.6	-6.2	6.4
Cc1ccc(Nc2c(N)c(=O)oc3ccccc23)cc1	2.9	29.1	-1.5	-10.1	-9.8
CCCCNc1c(-c2cccc(-c3cc(C(C)=O)cs3)c2)nc2cc(C)ccn12	-3.4	55.3*	2.4	2.5	/
CCCN1CCC(NC(=O)Cc2cccc(C)c2)CC1	0.2	-1.1	5.0	-9.1	-14.8
CC1CN(c2nc3ccccn3c(=O)c2/C=C(\C#N)C(=O)N2CCOCC2)CC(C)O1 (centres undefined)	18.5*	-1.8	5.1	2.2	7.4
COC(=O)c1[nH]c2cc(OC)c(OC)cc2c1NC(=O)c1cccc(OC)c1	0.9	62.3*	7.3	18.7	4.9
Nc1cc2sc(-c3ccc(C(=O)O)cc3)nc2cc1Cl	-0.1	-5.7	76.9*	9.9	11.9
O=C1CCN(N=Nc2cccc(Cl)c2)N1	-0.2	10.8	52.8*	9.1	4.3
Cc1onc(-c2c(Cl)cccc2Cl)c1C(=O)N=C(N)N1CCCC1	28.2*	5.2	19.9	-5.5	-11.1
Nc1c(C(=O)Nc2ccc(Br)cc2)sc2nc(-c3ccco3)ccc12	1.2	60.4*	-0.6	2.6	-8.3
Cc1ccc(NC(=O)/C=C2\NC(=O)CS2)cc1	1.2	60.6*	-2.0	4.2	-9.1
COc1ccccc1C(=O)Nc1nc2cc3c(cc2s1)OCO3	2.0	44.1	3.2	5.9	-13.1
O=C(CSc1nnc(-c2cccs2)o1)Nc1cccc(S(=O)(=O)N2CCCCC2)c1	-1.2	10.9	21.4	-11.4	5.2
COc1cc(OC)cc(OC(=O)C2CCN(C3=NS(=O)(=O)c4ccccc43)CC2)c1	/	0.1	/	/	/
S=c1[nH]nc(-c2cc(-c3ccccn3)nc3ccccc23)o1	-0.2	73.5*	-1.4	-5.6	0.9
COc1ccc(OC)c(/C=N/NC(=O)CCCC(=O)Nc2cccc(Br)c2)c1	0.0	69.6*	1.8	1.8	-1.9
Nc1c(C(=O)Nc2ccc3c(c2)OCCO3)nnn1Cc1ccc(Br)cc1	4.8	50.8*	-4.0	8.8	/
COC(=O)c1c(NC(=O)Nc2ccc(Cl)cc2)sc(C)c1C	/	39.1	/	/	-0.6
CCC(C)Sc1cc(C(F)(F)F)c(C(=O)Nc2ccc(Cl)cc2)cn1 (centres undefined)	-0.2	58.5*	-2.2	20.3	-17.4
COc1ccc(NC(=O)c2nc[nH]c2C(=O)N[C@@H](C)c2ccccc2)cc1	-0.3	47.8*	-0.7	8.1	2.2
Cc1[nH]c2ccccc2c1-c1csc(NC(=O)CSCC(=O)O)n1	-0.5	17.9	-3.3	5.9	-9.6
c1c2c(cc3sc(N4CCOCC4)nc13)OCCO2	-3.2	-3.2	56.7*	-7.1	-10.2
Oc1csc(Cc2nc(-c3ccc(Br)cc3)cs2)n1	3.0	78.3*	-0.6	-11.0	-3.6
CCOC(=O)N1CCN(C(=O)c2ccc3c(c2)N(Cc2cc(C)ccc2C)C(=O)c2ccccc2S3=O)CC1 (centres undefined)	-0.8	1.6	2.5	3.2	-9.5
COc1ccc(C)cc1NC(=O)C(=O)NCc1ccncc1	0.2	50.3*	6.5	-7.1	-1.9
Cn1c(=O)cc(SCC(=O)N2CCN(c3ccccn3)CC2)c2ccccc21	-0.3	63.7*	-2.1	-1.1	-1.4
O=C(CN1CCN(C(=O)c2cncn2-c2ccccc2)CC1)Nc1ccccc1Cl	/	5.1	/	/	/
CCOC(=O)[C@H]1[C@H]2COc3ccc(OC)cc3[C@H]2N2C(=O)CNC(=O)[C@@]12C	/	0.2	/	/	/
CN(C)S(=O)(=O)N1CCc2ccc(NC(=O)c3ccc(C(F)(F)F)cc3)cc2C1	-10.3	45.1	-0.3	16.4	0.6
CSc1ncc(C(=O)Nc2cccc(C)c2C)c(C)n1	1.3	/	-5.8	13.2	0.6
